# Experimental data reported in ChEMBL document CHEMBL1961873, “Compounds: GSK PKIS; Assays: Nanosyn kinase panel” (2012).
# Columns and labels:
# [1] = target: T1, Serine/threonine-protein kinase TBK1 (Homo sapiens) (UniProt Q9UHD2); conditions: at 1 µM;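 further: values are mean inhibition of TBK1, screened as part of the GSK published kinase inhibitor set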
# T1 sequence (whole entry): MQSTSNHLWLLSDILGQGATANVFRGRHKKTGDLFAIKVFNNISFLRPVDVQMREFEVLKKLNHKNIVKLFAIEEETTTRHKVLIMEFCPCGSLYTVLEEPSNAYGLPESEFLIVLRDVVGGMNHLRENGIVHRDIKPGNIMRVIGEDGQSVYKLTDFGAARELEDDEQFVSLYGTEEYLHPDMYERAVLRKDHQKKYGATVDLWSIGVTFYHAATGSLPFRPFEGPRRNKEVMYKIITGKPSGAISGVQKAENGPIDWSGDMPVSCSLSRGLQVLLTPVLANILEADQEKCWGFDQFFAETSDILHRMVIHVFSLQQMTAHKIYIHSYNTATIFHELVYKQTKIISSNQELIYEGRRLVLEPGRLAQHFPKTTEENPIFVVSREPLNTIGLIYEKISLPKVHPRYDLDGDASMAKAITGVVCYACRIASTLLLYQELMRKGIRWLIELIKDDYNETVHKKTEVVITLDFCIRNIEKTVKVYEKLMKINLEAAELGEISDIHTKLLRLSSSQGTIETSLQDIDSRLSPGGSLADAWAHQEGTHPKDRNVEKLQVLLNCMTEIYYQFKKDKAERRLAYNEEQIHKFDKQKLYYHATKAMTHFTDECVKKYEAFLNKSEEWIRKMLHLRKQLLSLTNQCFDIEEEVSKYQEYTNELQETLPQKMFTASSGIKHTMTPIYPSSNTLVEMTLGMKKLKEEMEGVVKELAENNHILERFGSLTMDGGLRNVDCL
# [2] = target: T2, Testis-specific serine/threonine-protein kinase 1 (Homo sapiens) (UniProt Q9BXA7); conditions: at 0.1 µM
# T2 sequence (whole entry): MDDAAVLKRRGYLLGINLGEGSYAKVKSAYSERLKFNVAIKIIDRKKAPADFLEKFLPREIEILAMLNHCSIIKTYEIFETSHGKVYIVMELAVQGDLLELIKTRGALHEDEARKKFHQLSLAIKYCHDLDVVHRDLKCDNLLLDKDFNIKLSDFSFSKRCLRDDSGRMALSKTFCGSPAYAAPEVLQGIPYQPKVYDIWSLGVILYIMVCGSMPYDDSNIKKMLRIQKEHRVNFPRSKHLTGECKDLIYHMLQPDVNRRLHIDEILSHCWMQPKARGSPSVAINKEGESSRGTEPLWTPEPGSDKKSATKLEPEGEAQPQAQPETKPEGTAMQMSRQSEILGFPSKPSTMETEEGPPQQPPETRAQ
# [3] = target: T2, Testis-specific serine/threonine-protein kinase 1 (Homo sapiens); conditions: at 1 µM
# [4] = target: T3, Testis-specific serine/threonine-protein kinase 2 (Homo sapiens) (UniProt Q96PF2); conditions: at 0.1 µM
# T3 sequence (whole entry): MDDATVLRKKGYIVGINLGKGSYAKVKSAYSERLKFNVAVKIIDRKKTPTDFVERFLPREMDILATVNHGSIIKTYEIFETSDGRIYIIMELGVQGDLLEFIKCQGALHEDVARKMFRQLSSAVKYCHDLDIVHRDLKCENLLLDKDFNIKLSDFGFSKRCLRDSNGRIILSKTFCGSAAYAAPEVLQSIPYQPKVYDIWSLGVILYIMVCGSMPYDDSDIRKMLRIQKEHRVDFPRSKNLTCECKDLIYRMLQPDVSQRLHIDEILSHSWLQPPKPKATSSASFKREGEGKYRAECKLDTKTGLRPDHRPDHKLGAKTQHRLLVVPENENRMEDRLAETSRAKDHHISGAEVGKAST
# [5] = target: T3, Testis-specific serine/threonine-protein kinase 2 (Homo sapiens); conditions: at 1 µM
# [6] = target: Casein kinase I isoform alpha (Homo sapiens) (UniProt P48729); conditions: at 0.1 µM
# Chain of Casein kinase I isoform alpha (Homo sapiens) (P48729 2-337 limits assumed): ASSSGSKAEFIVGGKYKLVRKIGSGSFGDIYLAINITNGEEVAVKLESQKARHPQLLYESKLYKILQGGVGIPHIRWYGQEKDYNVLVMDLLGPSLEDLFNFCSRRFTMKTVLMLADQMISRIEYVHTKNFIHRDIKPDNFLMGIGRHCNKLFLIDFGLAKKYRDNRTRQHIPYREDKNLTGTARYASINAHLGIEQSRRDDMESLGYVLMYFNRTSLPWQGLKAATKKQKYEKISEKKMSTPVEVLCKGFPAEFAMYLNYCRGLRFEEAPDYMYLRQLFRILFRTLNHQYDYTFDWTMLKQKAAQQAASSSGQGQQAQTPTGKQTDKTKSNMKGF
# [7] = target: Casein kinase I isoform alpha (Homo sapiens) (UniProt P48729); conditions: at 1 µM
# [8] = target: Casein kinase I isoform gamma-1 (Homo sapiens) (UniProt Q9HCP0); conditions: at 0.1 µM
# Chain of Casein kinase I isoform gamma-1 (Homo sapiens) (Q9HCP0 whole entry, looked up, canonical isoform): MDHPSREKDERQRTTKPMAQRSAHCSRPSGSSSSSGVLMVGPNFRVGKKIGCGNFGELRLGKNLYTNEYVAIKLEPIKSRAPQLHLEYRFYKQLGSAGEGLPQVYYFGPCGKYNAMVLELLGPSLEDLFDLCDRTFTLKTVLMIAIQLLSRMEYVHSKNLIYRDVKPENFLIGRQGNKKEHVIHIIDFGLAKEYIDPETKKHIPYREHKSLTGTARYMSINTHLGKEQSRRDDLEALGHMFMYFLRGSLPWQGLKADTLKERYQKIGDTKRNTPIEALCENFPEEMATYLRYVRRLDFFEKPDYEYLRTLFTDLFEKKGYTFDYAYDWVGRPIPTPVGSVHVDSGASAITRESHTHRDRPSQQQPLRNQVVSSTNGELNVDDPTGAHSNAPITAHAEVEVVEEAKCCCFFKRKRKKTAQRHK
# [9] = target: Casein kinase I isoform gamma-1 (Homo sapiens) (UniProt Q9HCP0); conditions: at 1 µM
# [10] = target: Casein kinase I isoform gamma-2 (Homo sapiens) (UniProt P78368); conditions: at 0.1 µM
# Chain of Casein kinase I isoform gamma-2 (Homo sapiens) (P78368 whole entry, looked up, canonical isoform): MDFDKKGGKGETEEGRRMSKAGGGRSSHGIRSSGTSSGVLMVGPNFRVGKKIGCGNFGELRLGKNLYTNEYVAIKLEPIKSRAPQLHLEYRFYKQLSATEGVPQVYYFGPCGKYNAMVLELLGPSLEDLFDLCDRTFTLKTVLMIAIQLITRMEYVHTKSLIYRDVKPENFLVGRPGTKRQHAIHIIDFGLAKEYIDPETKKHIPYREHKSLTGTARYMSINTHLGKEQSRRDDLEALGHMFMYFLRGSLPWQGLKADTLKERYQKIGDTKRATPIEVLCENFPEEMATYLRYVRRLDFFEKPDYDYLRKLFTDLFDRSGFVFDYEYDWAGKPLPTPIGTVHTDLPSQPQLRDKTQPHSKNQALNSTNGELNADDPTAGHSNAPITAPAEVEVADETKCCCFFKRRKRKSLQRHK
# [11] = target: Casein kinase I isoform gamma-2 (Homo sapiens) (UniProt P78368); conditions: at 1 µM
# [12] = target: Casein kinase I isoform gamma-3 (Homo sapiens) (UniProt Q9Y6M4); conditions: at 0.1 µM
# Chain of Casein kinase I isoform gamma-3 (Homo sapiens) (Q9Y6M4 whole entry, looked up, canonical isoform): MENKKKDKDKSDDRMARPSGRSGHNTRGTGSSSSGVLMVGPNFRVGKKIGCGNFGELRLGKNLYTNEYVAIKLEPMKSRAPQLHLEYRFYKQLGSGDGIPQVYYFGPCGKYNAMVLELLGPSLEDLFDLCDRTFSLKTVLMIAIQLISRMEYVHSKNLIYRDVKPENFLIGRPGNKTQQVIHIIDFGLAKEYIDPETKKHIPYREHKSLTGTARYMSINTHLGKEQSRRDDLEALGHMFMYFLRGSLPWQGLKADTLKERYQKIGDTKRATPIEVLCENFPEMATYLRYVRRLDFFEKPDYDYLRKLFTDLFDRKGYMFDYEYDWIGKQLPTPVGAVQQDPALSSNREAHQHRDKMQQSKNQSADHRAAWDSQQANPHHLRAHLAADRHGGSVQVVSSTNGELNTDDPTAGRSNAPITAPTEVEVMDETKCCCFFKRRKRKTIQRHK
# [13] = target: Casein kinase I isoform gamma-3 (Homo sapiens) (UniProt Q9Y6M4); conditions: at 1 µM
# [14] = target: Cyclin-dependent kinase 1 (Homo sapiens) (UniProt P06493); conditions: at 0.1 µM
# Chain of Cyclin-dependent kinase 1 (Homo sapiens) (P06493 whole entry, looked up): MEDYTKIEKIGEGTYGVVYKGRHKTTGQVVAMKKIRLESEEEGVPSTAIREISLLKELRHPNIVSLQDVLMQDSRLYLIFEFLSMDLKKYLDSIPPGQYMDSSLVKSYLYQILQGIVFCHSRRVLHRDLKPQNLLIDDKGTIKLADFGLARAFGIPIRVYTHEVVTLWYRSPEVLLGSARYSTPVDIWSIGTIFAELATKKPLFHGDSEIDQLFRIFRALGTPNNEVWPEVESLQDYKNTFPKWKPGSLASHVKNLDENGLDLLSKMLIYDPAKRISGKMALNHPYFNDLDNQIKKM
# [15] = target: Cyclin-dependent kinase 1 (Homo sapiens) (UniProt P06493); conditions: at 1 µM
# [16] = target: Cyclin-dependent kinase 2 (Homo sapiens) (UniProt P24941); conditions: at 0.1 µM
# [17] = target: Cyclin-dependent kinase 2 (Homo sapiens) (UniProt P24941); conditions: at 1 µM
# [18] = target: Cyclin-dependent kinase 2 (Homo sapiens) (UniProt P24941); conditions: at 0.1 µM; remark: listed apart in the source
# [19] = target: Cyclin-dependent kinase 2 (Homo sapiens) (UniProt P24941); conditions: at 1 µM; remark: listed apart in the source
# [20] = target: CDK3/Cyclin E (Homo sapiens) (UniProt P24864+Q00526); conditions: at 0.1 µM;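 further: reported percentages are mean inhibition values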
# Chain of CDK3/Cyclin E (Homo sapiens) (P24864 whole entry, looked up): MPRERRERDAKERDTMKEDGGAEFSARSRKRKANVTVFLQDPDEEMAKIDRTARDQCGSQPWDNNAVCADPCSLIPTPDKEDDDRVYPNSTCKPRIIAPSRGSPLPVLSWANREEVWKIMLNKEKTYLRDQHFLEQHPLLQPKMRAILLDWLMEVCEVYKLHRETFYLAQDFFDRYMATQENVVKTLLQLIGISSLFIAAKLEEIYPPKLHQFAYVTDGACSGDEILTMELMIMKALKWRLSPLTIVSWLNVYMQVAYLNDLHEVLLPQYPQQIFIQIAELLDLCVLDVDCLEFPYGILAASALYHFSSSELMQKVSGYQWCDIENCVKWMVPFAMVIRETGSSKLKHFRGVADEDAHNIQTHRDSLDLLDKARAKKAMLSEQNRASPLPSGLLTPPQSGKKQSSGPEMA
# Chain of CDK3/Cyclin E (Homo sapiens) (Q00526 whole entry, looked up): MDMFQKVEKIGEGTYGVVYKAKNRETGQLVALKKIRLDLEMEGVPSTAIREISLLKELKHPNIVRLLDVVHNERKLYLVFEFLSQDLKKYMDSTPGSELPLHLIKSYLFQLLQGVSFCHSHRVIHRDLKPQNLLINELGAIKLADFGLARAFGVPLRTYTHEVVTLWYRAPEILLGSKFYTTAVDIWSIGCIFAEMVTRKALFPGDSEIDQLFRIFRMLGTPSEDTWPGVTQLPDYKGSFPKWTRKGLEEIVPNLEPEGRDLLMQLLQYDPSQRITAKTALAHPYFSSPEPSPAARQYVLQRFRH
compound,measurement,setting,value
Nc1nccc(-c2c(-c3ccc(F)cc3)ncn2C2CCC(O)CC2)n1 (stereo not given),inhibition,[1],1.41%
same,inhibition,[2],-2.82%
same,inhibition,[3],-1.96%
same,inhibition,[4],-1.46%
same,inhibition,[5],-0.41%
same,inhibition,[6],62.4%
same,inhibition,[7],90.1%
same,inhibition,[8],-1.19%
same,inhibition,[9],5.79%
same,inhibition,[10],-1.13%
same,inhibition,[11],3.41%
same,inhibition,[12],-1.07%
same,inhibition,[13],10.8%
same,inhibition,[14],0.17%
same,inhibition,[15],5.68%
same,inhibition,[16],-0.46%
same,inhibition,[17],-4.73%
same,inhibition,[18],0.06%
same,inhibition,[19],1.24%
same,inhibition,[20],-1%
CNC(=O)c1cncc(/C=C/c2c(C)cccc2C)c1,inhibition,[1],0.94%
same,inhibition,[2],0.04%
same,inhibition,[3],-1.47%
same,inhibition,[4],-0.04%
same,inhibition,[5],-1.42%
same,inhibition,[6],4.35%
same,inhibition,[7],2.33%
same,inhibition,[8],-2.91%
same,inhibition,[9],-2.08%
same,inhibition,[10],-2.38%
same,inhibition,[11],-0.99%
same,inhibition,[12],-1.38%
same,inhibition,[13],-0.55%
same,inhibition,[14],-3.38%
same,inhibition,[15],1.17%
same,inhibition,[16],-3.98%
same,inhibition,[17],4.82%
same,inhibition,[18],-1.1%
same,inhibition,[19],-2.25%
same,inhibition,[20],-0.48%
Cc1ccc(C(=O)NC2CCC2)cc1-c1ccc(C(=O)NCC2CC2)cc1,inhibition,[1],2.24%
same,inhibition,[2],2.11%
same,inhibition,[3],1.32%
same,inhibition,[4],0.09%
same,inhibition,[5],-0.03%
same,inhibition,[6],3.36%
same,inhibition,[7],6.49%
same,inhibition,[8],2.64%
same,inhibition,[9],3.13%
same,inhibition,[10],1.72%
same,inhibition,[11],2.95%
same,inhibition,[12],2.2%
same,inhibition,[13],2.4%
same,inhibition,[14],0.42%
same,inhibition,[15],1.39%
same,inhibition,[16],2.38%
same,inhibition,[17],0.45%
same,inhibition,[18],2.25%
same,inhibition,[19],3.3%
same,inhibition,[20],2.79%
COc1ccc2cc(-c3c(-c4ccncc4)nc(-c4ccc(S(C)(=O)=O)cc4C)n3C)ccc2c1,inhibition,[1],5.22%
same,inhibition,[2],4.54%
same,inhibition,[3],6.64%
same,inhibition,[4],2.43%
same,inhibition,[5],3.81%
same,inhibition,[6],2.38%
same,inhibition,[7],4%
same,inhibition,[8],3.35%
same,inhibition,[9],4.23%
same,inhibition,[10],2.92%
same,inhibition,[11],4.03%
same,inhibition,[12],3.31%
same,inhibition,[13],2.13%
same,inhibition,[14],1.11%
same,inhibition,[15],1.69%
same,inhibition,[16],2.79%
same,inhibition,[17],-7.25%
same,inhibition,[18],3.25%
same,inhibition,[19],2.47%
same,inhibition,[20],5.76%
O=C(Nc1n[nH]c2cc(-c3cc(F)ccc3F)ccc12)C1CC1,inhibition,[1],5.44%
same,inhibition,[2],2.75%
same,inhibition,[3],2.04%
same,inhibition,[4],1.22%
same,inhibition,[5],0.5%
same,inhibition,[6],0.79%
same,inhibition,[7],1.31%
same,inhibition,[8],3.28%
same,inhibition,[9],3.73%
same,inhibition,[10],2.53%
same,inhibition,[11],3.38%
same,inhibition,[12],1.27%
same,inhibition,[13],2.99%
same,inhibition,[14],1.12%
same,inhibition,[15],7.47%
same,inhibition,[16],2.01%
same,inhibition,[17],17.3%
same,inhibition,[18],2.48%
same,inhibition,[19],11.6%
same,inhibition,[20],2.32%
NC(=O)c1cc(-c2ccncc2)cc(-c2ccccc2)c1N,inhibition,[1],9.27%
same,inhibition,[2],3.7%
same,inhibition,[3],5.71%
same,inhibition,[4],2.4%
same,inhibition,[5],1.64%
same,inhibition,[6],4.55%
same,inhibition,[7],7.76%
same,inhibition,[8],4.75%
same,inhibition,[9],5.37%
same,inhibition,[10],3.86%
same,inhibition,[11],4.95%
same,inhibition,[12],4.56%
same,inhibition,[13],4.47%
same,inhibition,[14],-0.45%
same,inhibition,[15],1.56%
same,inhibition,[16],2.79%
same,inhibition,[17],5.38%
same,inhibition,[18],4.07%
same,inhibition,[19],3.97%
same,inhibition,[20],4.6%
Cc1ccc(NC(=O)c2ccoc2)cc1-c1ccc(C(=O)NCC2CC2)cc1,inhibition,[1],0.72%
same,inhibition,[2],1.46%
same,inhibition,[3],3.27%
same,inhibition,[4],0.85%
same,inhibition,[5],1.22%
same,inhibition,[6],1.36%
same,inhibition,[7],1.47%
same,inhibition,[8],2.78%
same,inhibition,[9],3.5%
same,inhibition,[10],2.62%
same,inhibition,[11],3.57%
same,inhibition,[12],2.63%
same,inhibition,[13],2.71%
same,inhibition,[14],1.06%
same,inhibition,[15],1.75%
same,inhibition,[16],-0.08%
same,inhibition,[17],1.04%
same,inhibition,[18],0.91%
same,inhibition,[19],3.1%
same,inhibition,[20],-0.03%
